Experimental data from PubChem BioAssay (NCI).
About 79,000 compounds went through this panel and 15% of them were active in at least one assay; those are over-represented in the sample as a whole. Active and inactive are the calls of the source. Rule as the data show it: active = growth inhibition above about 70%; inactive = the rest.

How the values were obtained:
[1] = NCI Yeast Anticancer Drug Screen. Data for the rad52 strain (AID 147);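 also: 0% = growth of vehicle-treated control cultures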; settings: S. cerevisiae rad52 mutant growth inhibition, active compounds read high
Procedure, shortened: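 Here a repair-compromised yeast strain receives each compound; its growth is then quantified and normalised to vehicle-only controls.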

[2] = NCI Yeast Anticancer Drug Screen. Data for the wt1 strain (AID 149);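 also: 0% = growth of vehicle-treated wt1 cultures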; settings: S. cerevisiae wt1 strain (SPY 50644) growth inhibition, active compounds read high
Procedure, shortened: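 The wt1 strain was treated with compounds, and growth was compared with vehicle-treated cultures to give inhibition.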

[3] = NCI Yeast Anticancer Drug Screen. Data for the rad50EPP+ strain (AID 151);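 also: 0% = growth of vehicle-treated control cultures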; settings: S. cerevisiae rad50 mutant strain, active compounds read high
Procedure, shortened: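 Read-out is yeast growth inhibition relative to vehicle; cells used were the rad50EPP+ strain.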

[4] = NCI Yeast Anticancer Drug Screen. Data for the rad50 strain (AID 155);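 also: 0% = growth of vehicle-only cultures of the same strain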; settings: S. cerevisiae rad50 strain growth inhibition, active compounds read high
Procedure, shortened: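 Cells are treated with compound, grown, and their growth is then scored against vehicle-only cultures of the same repair-deficient yeast strain.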

[5] = NCI Yeast Anticancer Drug Screen. Data for the mec2-1 strain (AID 157); settings: S. cerevisiae mec2-1 strain, active compounds read high
Procedure, shortened: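 Using mec2-1 yeast: add compound, measure growth, express inhibition versus vehicle-treated cultures.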

[6] = NCI Yeast Anticancer Drug Screen. Data for the rad14 strain (AID 159);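 also: 0% = growth of vehicle-treated control cultures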; settings: S. cerevisiae rad14 strain growth inhibition, active compounds read high
Procedure, shortened: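 Readout: yeast growth inhibition, referenced to vehicle-only cultures. Strain bears a defined alteration in DNA damage repair.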

[7] = NCI Yeast Anticancer Drug Screen. Data for the sgs1 mgt1 strain (AID 161);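 also: 0% = growth of cultures given vehicle only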; settings: S. cerevisiae sgs1 mgt1 strain, active compounds read high
Procedure, shortened: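 This yeast growth screen uses a strain with defined DNA-repair lesions; compound-treated growth is compared with vehicle-treated growth.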

[8] = NCI Yeast Anticancer Drug Screen. Data for the CLN2oe strain (AID 163);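 also: 0% = growth of vehicle-only control cultures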; settings: S. cerevisiae CLN2oe strain, active compounds read high
Procedure, shortened: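 Whole-cell yeast growth assay. A strain engineered for altered cell-cycle control received compound, and inhibition relative to vehicle-treated cultures was recorded.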

[9] = NCI Yeast Anticancer Drug Screen. Data for the cln2 rad14 strain (AID 165);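 also: 0% = growth equal to vehicle treated cultures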; settings: S. cerevisiae cln2 rad14 strain, active compounds read high
Procedure, shortened: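 Yeast strain cln2 rad14, bearing defects in cell cycle control and DNA repair, serves as the test system; values reflect growth inhibition compared with vehicle.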

[10] = NCI Yeast Anticancer Drug Screen. Data for the bub3 strain (AID 167); settings: S. cerevisiae bub3 mutant strain, active compounds read high
Procedure, shortened: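 Part of a panel of yeast mutants defective in DNA damage repair or cell cycle regulation. Each strain is grown with compound, and inhibition is calculated relative to solvent-treated cultures.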

[11] = NCI Yeast Anticancer Drug Screen. Data for the wt2 strain (AID 169);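 also: 0% = growth of vehicle-treated yeast cultures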; settings: S. cerevisiae wt2 strain growth inhibition, active compounds read high
Procedure, shortened: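 Treated yeast vs. vehicle-treated yeast: growth inhibition determined.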

[12] = NCI Yeast Anticancer Drug Screen. Data for the mlh1 strain (AID 171);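 also: 0% = growth of vehicle-treated control cultures of the same strain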; settings: S. cerevisiae mlh1 strain growth inhibition, active compounds read high
Procedure, shortened: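 A yeast strain with a defined genetic lesion serves as the test organism. Cultures receive compound or vehicle, and growth is measured.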

[13] = NCI Yeast Anticancer Drug Screen. Data for the sgs1 strain (AID 173);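 also: 0% = growth of vehicle-only control cultures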; settings: S. cerevisiae sgs1 mutant, active compounds read high
Procedure, shortened: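 A genetically defined yeast mutant is incubated with the test compound, and its growth is compared to that of the same strain given vehicle.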

[14] = NCI Yeast Anticancer Drug Screen. Data for the mlh1 rad18 strain (AID 175); settings: S. cerevisiae mlh1 rad18 strain growth inhibition, active compounds read high
Procedure, shortened: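 Steps: expose repair-defective yeast to compound; measure growth; express inhibition against vehicle-treated controls.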

[15] = NCI Yeast Anticancer Drug Screen. Data for the rad18 strain (AID 177); settings: S. cerevisiae rad18 mutant growth inhibition, active compounds read high
Procedure, shortened: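 Measured value is growth inhibition of a yeast strain bearing a DNA repair alteration, referenced to vehicle-treated cells.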

[16] = NCI Yeast Anticancer Drug Screen. Data for the mgt1 strain (AID 153); settings: S. cerevisiae mgt1 mutant growth inhibition, active compounds read high
Procedure, shortened: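 Measured: inhibition of mgt1 yeast growth by compound, normalized to vehicle-treated cultures.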

[17] = at 5.0 µM (retest, dose inferred, filed as 0.5)
[18] = at 50.0 µM (retest, dose inferred, filed as 5.0)

Measured: growth inhibition

Cc1ccc(SSc2ccc(C)cc2[N+](=O)[O-])c([N+](=O)[O-])c1
inactive: [1]; at 1.2 µM 5% | [1]; at 3.7 µM 19% | [1]; at 11.0 µM 38% | [2]; at 1.2 µM -2% | [2]; at 3.7 µM 4% | [2]; at 11.0 µM 16% | [2]; at 33.0 µM 50% | [3]; at 1.2 µM 7% | [3]; at 3.7 µM 16% | [3]; at 11.0 µM 48% | [4]; at 1.2 µM 8% | [4]; at 3.7 µM 15% | [4]; [17] 54% | [4]; at 11.0 µM 33% | [4]; at 33.0 µM 68% | [4]; at 50.0 µM 69.5% | [5]; at 1.2 µM -5% | [5]; at 3.7 µM 2% | [5]; [17] 57% | [5]; at 11.0 µM 26% | [5]; at 33.0 µM 66% | [6]; at 1.2 µM -6% | [6]; at 3.7 µM -10% | [6]; at 11.0 µM 10% | [7]; [17] -8% | [8]; at 1.2 µM -11% | [8]; at 3.7 µM 0% | [8]; at 11.0 µM -9% | [8]; at 33.0 µM -5% | [9]; [17] 37% | [10]; at 1.2 µM -3% | [10]; at 3.7 µM -3% | [10]; [17] 26% | [10]; at 11.0 µM 2% | [11]; at 1.2 µM -15% | [11]; at 3.7 µM -6% | [11]; at 11.0 µM 21% | [12]; at 1.2 µM -14% | [12]; at 3.7 µM -8% | [12]; at 11.0 µM -1% | [12]; at 33.0 µM 66% | [13]; at 1.2 µM 0% | [13]; at 3.7 µM 14% | [13]; at 11.0 µM 46% | [14]; [17] 35% | [14]; at 50.0 µM 44.7% | [15]; at 1.2 µM -18% | [15]; at 3.7 µM -14% | [15]; at 11.0 µM 19% | [15]; at 33.0 µM 53%
active: [1]; at 33.0 µM 77% | [1]; at 100.0 µM 86% | [2]; at 100.0 µM 83% | [3]; at 33.0 µM 90% | [3]; at 100.0 µM 87% | [4]; [18] 90% | [4]; at 100.0 µM 86% | [5]; [18] 94% | [5]; at 50.0 µM 78.7% | [5]; at 100.0 µM 86% | [6]; at 33.0 µM 74% | [6]; at 100.0 µM 85% | [7]; [18] 95% | [8]; at 100.0 µM 72% | [9]; [18] 86% | [10]; at 33.0 µM 84% | [10]; [18] 94% | [10]; at 100.0 µM 87% | [11]; at 33.0 µM 82% | [11]; at 100.0 µM 85% | [12]; at 100.0 µM 87% | [13]; at 33.0 µM 91% | [13]; at 100.0 µM 86% | [14]; [18] 80% | [15]; at 100.0 µM 83%

O=C1C=CC(=Nc2ccc3c(c2)Cc2cc(Cl)ccc2-3)O1
active: [2]; at 33.0 µM 99% | [2]; at 100.0 µM 98% | [3]; at 1.2 µM 78% | [3]; at 3.7 µM 90% | [3]; at 11.0 µM 98% | [3]; at 33.0 µM 99% | [3]; at 100.0 µM 96% | [16]; at 33.0 µM 99% | [16]; at 100.0 µM 99% | [4]; at 11.0 µM 78% | [4]; at 33.0 µM 99% | [4]; [18] 99% | [4]; at 50.0 µM 99.5% | [4]; at 100.0 µM 96% | [5]; at 33.0 µM 99% | [5]; [18] 100% | [5]; at 50.0 µM 99% | [5]; at 100.0 µM 98% | [6]; at 11.0 µM 91% | [6]; at 33.0 µM 99% | [6]; at 100.0 µM 97% | [7]; [18] 100% | [7]; at 50.0 µM 99.5% | [8]; at 33.0 µM 98% | [8]; at 100.0 µM 97% | [9]; [18] 99% | [9]; at 50.0 µM 98.2% | [10]; at 11.0 µM 96% | [10]; at 33.0 µM 99% | [10]; [18] 99% | [10]; at 50.0 µM 99.7% | [10]; at 100.0 µM 97% | [11]; at 11.0 µM 100% | [11]; at 33.0 µM 99% | [11]; at 100.0 µM 98% | [12]; at 11.0 µM 74% | [12]; at 33.0 µM 99% | [12]; at 100.0 µM 98% | [13]; at 11.0 µM 88% | [13]; at 33.0 µM 99% | [13]; at 100.0 µM 98% | [14]; [18] 99% | [14]; at 50.0 µM 84.2% | [15]; at 11.0 µM 95% | [15]; at 33.0 µM 99% | [15]; at 100.0 µM 97%
inactive: [2]; at 1.2 µM -3% | [2]; at 3.7 µM 10% | [2]; at 11.0 µM 56% | [16]; at 1.2 µM 2% | [16]; at 3.7 µM 20% | [16]; at 11.0 µM 68% | [4]; at 1.2 µM -1% | [4]; at 3.7 µM 24% | [4]; [17] 25% | [5]; at 1.2 µM 6% | [5]; at 3.7 µM 19% | [5]; [17] 34% | [5]; at 11.0 µM 68% | [6]; at 1.2 µM 10% | [6]; at 3.7 µM 32% | [7]; [17] 49% | [8]; at 1.2 µM -1% | [8]; at 3.7 µM 3% | [8]; at 11.0 µM 23% | [9]; [17] 7% | [10]; at 1.2 µM 4% | [10]; at 3.7 µM 12% | [10]; [17] 7% | [11]; at 1.2 µM 5% | [11]; at 3.7 µM 28% | [12]; at 1.2 µM 9% | [12]; at 3.7 µM 21% | [13]; at 1.2 µM 11% | [13]; at 3.7 µM 48% | [14]; [17] 32% | [15]; at 1.2 µM 10% | [15]; at 3.7 µM 36%

COc1ccc2c(Cc3c4ccccc4cc4ccccc34)cncc2c1O
active: [2]; at 100.0 µM 93% | [3]; at 100.0 µM 80% | [16]; at 100.0 µM 93% | [4]; [18] 98% | [4]; at 50.0 µM 93.9% | [4]; at 100.0 µM 90% | [5]; [18] 97% | [5]; at 50.0 µM 91.5%
inactive: [2]; at 1.2 µM 2% | [2]; at 3.7 µM 4% | [2]; at 11.0 µM 12% | [2]; at 33.0 µM 56% | [3]; at 1.2 µM 4% | [3]; at 3.7 µM 18% | [3]; at 11.0 µM 41% | [3]; at 33.0 µM 68% | [16]; at 1.2 µM 3% | [16]; at 3.7 µM 6% | [16]; at 11.0 µM 11% | [16]; at 33.0 µM 42% | [4]; at 1.2 µM 4% | [4]; at 3.7 µM 6% | [4]; [17] 51% | [4]; at 11.0 µM 26% | [4]; at 33.0 µM 68% | [5]; at 1.2 µM 4% | [5]; at 3.7 µM 7% | [5]; [17] 19% | [5]; at 11.0 µM 12% | [5]; at 33.0 µM 33%
